# Source: paper PMC4336329 (PLoS ONE, 2015)
# The whole screen tested about 310,000 compounds, of which about 14,000 (4.5%) showed an effect of 50% or more. The effect is printed as a negative number. The full list was thinned out, with strong results kept by preference.
# Target: human ether-à-go-go-related gene (hERG) potassium channel (human, UniProt Q12809)
# Test: primary screen, population patch clamp on CHO cells stably expressing hERG; higher = less effect of the substance
# 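Further: peak tail current of the secondary pulse compared with the same well before compound.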
# Chain of human ether-à-go-go-related gene (hERG) potassium channel (Q12809 whole entry, looked up): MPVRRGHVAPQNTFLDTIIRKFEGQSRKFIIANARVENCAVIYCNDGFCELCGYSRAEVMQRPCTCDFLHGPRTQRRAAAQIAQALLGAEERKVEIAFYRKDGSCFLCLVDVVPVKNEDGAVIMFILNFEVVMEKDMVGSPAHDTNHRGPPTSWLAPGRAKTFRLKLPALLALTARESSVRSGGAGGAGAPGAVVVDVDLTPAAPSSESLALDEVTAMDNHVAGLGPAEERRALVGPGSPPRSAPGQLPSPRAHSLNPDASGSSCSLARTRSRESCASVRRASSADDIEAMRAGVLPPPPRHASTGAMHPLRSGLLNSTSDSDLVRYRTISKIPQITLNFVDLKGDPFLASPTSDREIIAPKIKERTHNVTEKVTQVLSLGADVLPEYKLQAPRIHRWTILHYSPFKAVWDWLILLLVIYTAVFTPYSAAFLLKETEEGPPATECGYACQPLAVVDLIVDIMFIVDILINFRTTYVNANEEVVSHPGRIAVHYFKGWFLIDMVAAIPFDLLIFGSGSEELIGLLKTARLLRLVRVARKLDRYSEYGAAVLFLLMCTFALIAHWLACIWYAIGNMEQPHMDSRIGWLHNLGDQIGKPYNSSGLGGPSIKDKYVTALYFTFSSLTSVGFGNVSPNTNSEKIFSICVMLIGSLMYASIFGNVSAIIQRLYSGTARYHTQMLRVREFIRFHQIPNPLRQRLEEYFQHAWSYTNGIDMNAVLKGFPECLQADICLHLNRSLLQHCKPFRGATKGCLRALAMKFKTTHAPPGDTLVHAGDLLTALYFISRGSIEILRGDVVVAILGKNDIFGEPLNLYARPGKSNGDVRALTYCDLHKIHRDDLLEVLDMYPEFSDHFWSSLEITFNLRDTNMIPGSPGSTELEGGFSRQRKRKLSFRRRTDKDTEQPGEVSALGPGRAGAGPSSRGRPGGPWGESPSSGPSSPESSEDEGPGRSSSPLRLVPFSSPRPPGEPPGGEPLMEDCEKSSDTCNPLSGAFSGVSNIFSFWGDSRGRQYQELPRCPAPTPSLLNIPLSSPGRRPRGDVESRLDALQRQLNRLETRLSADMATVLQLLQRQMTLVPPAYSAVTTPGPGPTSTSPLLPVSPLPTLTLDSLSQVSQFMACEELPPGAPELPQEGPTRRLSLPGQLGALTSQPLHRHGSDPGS
row,SMILES,"hERG current change (%, negative = inhibition) at 10uM"
1,Cc1oc(-c2ccc(Cl)cc2)nc1CS(=O)CC(=O)NCc1ccco1 (centres unmarked),-35.6%
2,CCN(CC)CCSc1nc2ccccc2n1Cc1ccccc1.Cl,-74.1%
3,CCc1ccc(OCCOCCN2CCN(C)CC2)cc1.O=C(O)C(=O)O,4.8%
4,CN(Cc1nc(-c2cccnc2)no1)S(=O)(=O)c1ccc(Br)cc1,-46%
5,Cc1ccc(S(=O)(=O)N(Cc2ccccc2)c2ccccc2C(=O)N2CCCCC2)cc1,-28.6%
6,COc1ccccc1-n1c(=O)c2c3c(sc2n2c(SC)nnc12)CCC3,-12.5%
7,CCC(C)(C(=O)NC1CCCCC1)N(C(=O)CNC(=O)c1ccccc1)c1c(C)n(C)n(-c2ccccc2)c1=O (centres unmarked),10.1%
8,CC(=O)Nc1ccc(S(=O)(=O)N2CCN(c3nc(NC4CCCC4)c4ccccc4n3)CC2)cc1,-75.8%
9,CCOC(=O)C(O)(c1ccc(NC(=S)NC(=O)c2ccc(Cl)cc2Cl)c(C)c1)C(F)(F)F (centres unmarked),27.4%
10,CCOC(=O)N1CCN(C(=O)c2ccc(Oc3ccc([N+](=O)[O-])cc3)cc2)CC1,-68.3%
11,O=C(NCCC(=O)N(Cc1ccco1)Cc1cccs1)c1ccc(Br)cc1,-58.7%
12,Cc1cc(C)c(C(=O)N(C)C2CCCN(Cc3ccccc3F)C2)o1 (centres unmarked),-0.652%
13,FC(F)(F)c1cccc(N2CCN(Cc3cccnc3)CC2)c1,-8.03%
14,COC(=O)C1=C(C)N(Cc2ccccc2)C(=O)N[C@H]1c1ccc(Br)cc1,-10.9%
15,NNC(=O)c1ccc(Cn2cc(Cl)cn2)o1,15.6%
16,CCOC(=O)N1CCN(C(=O)c2ccc(OC(C)=O)cc2)CC1,16%
17,C/C(CC(=O)NCc1ccco1)=N\NC(=O)c1ccc([N+](=O)[O-])cc1Cl,10.5%
18,O=C1CCc2cc(S(=O)(=O)N3CCC(C(=O)NC4CCCCCCC4)CC3)ccc2N1,10.8%
19,O=C(OCC(=O)N1CCCCC1)c1c[nH]c2ccccc12,-7.04%
20,COc1ccc([N+](=O)[O-])cc1NCc1ccccc1.O=C(O)C(=O)O,2.96%
21,O=C(Nc1ccccc1C(F)(F)F)N1CCCCCC1,8.71%
22,Cc1ccc(-n2[nH]c(C)c(C=Nc3ccc(S(=O)(=O)N4CCOCC4)cc3)c2=O)c(C)c1,-7.6%

row,SMILES,"hERG current change (%, negative = inhibition) at 10uM"
1,Oc1cccc(CCC2CCCCN2Cc2cn[nH]c2-c2ccc3c(c2)OCO3)c1 (centres unmarked),-66.2%
2,O=C(NC1CCCN(Cc2ccc(Cl)cc2)C1)c1ccnc(Cl)c1 (centres unmarked),-38.6%
3,Cc1ccc(C(=O)Nc2ccc3c(c2)nc(CCNC(=O)c2ccco2)n3C)cc1,8.06%
4,CCOc1cc(/C=N/NC(=O)c2cccnc2)ccc1OCC(=O)N(C)C,19.3%
5,CSc1nnc(Cn2c(=O)sc3ccccc32)n1-c1cccc(Cl)c1,-37.9%
6,O=[N+]([O-])c1ccc(S(=O)(=O)N2CCN=C2SCc2cccnc2)cc1,-68.1%
7,CCCCNS(=O)(=O)c1ccc2c(c1)oc(=O)n2CC(=O)OCC,5.06%
8,CCCNc1nc2c(c(=O)[nH]c(=O)n2C)n1CCc1ccccc1,4.04%
9,CCN1C[C@]2(C)CC[C@H](OC)[C@]34C2[C@H](OC(C)=O)[C@@]2(OCO[C@@]25C[C@H](OC)[C@H]2C[C@]3(O)C5[C@H]2OC)[C@@H]14,39.8%
10,CCOC(=O)C1C(C)N=C2SCC(=O)N2C1c1cccc(Br)c1 (centres unmarked),-12.6%
11,COc1cccc(C(=O)C2CCCN(C(=O)c3ccccn3)C2)c1 (centres unmarked),3.77%
12,CN(CC(=O)Nc1ccc(F)cc1)C(=O)c1cc([N+](=O)[O-])ccc1N1CCOCC1,-24.9%
13,CCCn1c(N)c(Sc2ccc(Cl)cc2)c(=O)n(CCC)c1=O,-43.3%
14,COc1ccc(N=Cc2c(O)[nH]c3ccccc23)cc1,0.417%
15,O=C(Nc1cccc([N+](=O)[O-])c1)N1CCN(c2ccccc2)CC1,-38.7%
16,COc1ccc(OCC(=O)N(Cc2ccc(C)o2)C2CCS(=O)(=O)C2)cc1 (centres unmarked),-19.5%
17,c1ccc(-n2cc(CN3CCCC(CN4CCCC4)C3)c(-c3ccc4c(c3)OCO4)n2)cc1 (centres unmarked),-29.2%
18,O=C(c1cc2nc(-c3ccccc3)cc(C(F)(F)F)n2n1)N1CCOCC1,-29.3%
19,COc1cccc(N2CCN(C(=O)CC(NC(=O)c3ccccc3)c3ccccc3)CC2)c1 (centres unmarked),-65%
20,Cc1ccccc1/C=C1\Sc2ccc(C(=O)N3CCN(c4ccccn4)CC3)cc2N(C)C1=O,-26.1%
21,COc1ccccc1N1CCN(C(=O)CCC(=O)N2CCN(c3ccc(F)cc3)CC2)CC1,-17%
22,COc1ccccc1/C=N/NC(=O)CC(=O)NCCc1ccccc1,12.1%

row,SMILES,"hERG current change (%, negative = inhibition) at 10uM"
1,CN(C)CCCN(C(=O)c1ccc(C(=O)c2ccccc2)cc1)c1nc2ccc(F)cc2s1,-74.9%
2,CCN(CC(=O)NCCCN1CCOCC1)S(=O)(=O)c1cc(Cl)ccc1Cl,6.16%
3,O=C(CCl)Oc1ccc2occ(C(=O)c3cccs3)c2c1,0.872%
4,COc1ccc(OC)c(S(=O)(=O)ON2C(=O)c3ccccc3C2=O)c1,6.82%
5,COc1ccc(-c2noc(CSc3nc(N)cc(=O)[nH]3)n2)cc1,0.145%
6,O=S(=O)(NCCc1ccc(F)cc1)c1cccc2cccnc12,-0.538%
7,Cc1ccc(Oc2nnc(-c3cccs3)c3ccccc23)cc1,-0.00742%
8,Cc1csc2c(N3CCN(C(=O)Nc4ccccc4)CC3)ncnc12,-25.4%
9,CCN(CC)S(=O)(=O)c1cccc(C(=O)Nc2nc3cc4c(cc3s2)OCCO4)c1,0.652%
10,O=C(COc1ccc(Cl)cc1)N1CCN(Cc2ccc([N+](=O)[O-])cc2)CC1.O=C(O)C(=O)O,-74.2%
11,O=C(O)c1ccc(NS(=O)(=O)c2ccc(N3CCCC3)c([N+](=O)[O-])c2)cc1,11.3%
12,CCC(=O)c1ccc(OCC(O)CN2CCN(c3ccc(F)cc3)CC2)cc1 (centres unmarked),-26.8%
13,CCCCN(CCCC)C(=O)c1sc2nc(N3CCOCC3)c3c(c2c1N)CCCC3,9%
14,O=C(c1ccccc1)N1CCN(C(=S)NCCc2ccccc2)CC1,-65.7%
15,O=C(CCCn1cnc([N+](=O)[O-])n1)Nc1cccc(O)c1,9.95%
16,COCCCn1c(SCC(=O)Nc2ccc(C(C)=O)cc2)nc2ccccc2c1=O,-51.5%
17,CCOC(=O)c1c(C)n(C)c2ccc(O)c(CN3CCN(C)CC3)c12,-3.46%
18,COc1ccccc1NC(=O)N(CCN1CCOCC1)Cc1cc2cc(C)cc(C)c2[nH]c1=O,-33.2%
19,CCOc1cc(N2CCOCC2)c(OCC)cc1NC(=O)CN1CCCC1,6.63%
20,O=C(NNc1ccccn1)c1ccccc1CC[N+](=O)[O-],13.3%
21,Cc1ccc(NC2=NC(=S)N(CC#N)C23CCCCC3)cc1,-6.19%
